The values that follow come from PubChem BioAssay.

Molecules are shown by their SMILES. Active and inactive are the calls of the source. Unless noted, the rule behind the calls is not given here.

A short description of assay [1]: compounds binding Alexa647 anti-His antibody – biochemical, small-molecule microarray, 635 nm fluorescence, artefact control for SMM control protein annotation, primary screen (AID 1128).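 Note: score merges feature fluorescence with signal-to-noise for each printed compound spot.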 The conditions noted are these: higher = more signal.
In assay [2] the test system is Human papillomavirus type 1a E7 protein (residues 1-88). Put plainly: HPV1a E7 small-molecule binders, primary screen, biochemical, small-molecule microarray, residues 1-88, 635 nm (AID 1129). The note with it: small-molecule microarray binding, fluorescence 635 nm; higher = more signal.
The target in assay [3] is Focal adhesion kinase 1 (Homo sapiens) (UniProt Q05397). Kind of assay: PTK2 protein binding on printed compound slides – biochemical, small-molecule microarray, 635/667 nm fluorescence, BSA, DTT, primary screen (AID 1130).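 Note: composite of spot emission at 667 nm and signal to noise over triplicate slides.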 The conditions noted are these: 635 nm fluorescence, higher = more signal.
Chain of Focal adhesion kinase 1 (Homo sapiens) (Q05397 whole entry, looked up): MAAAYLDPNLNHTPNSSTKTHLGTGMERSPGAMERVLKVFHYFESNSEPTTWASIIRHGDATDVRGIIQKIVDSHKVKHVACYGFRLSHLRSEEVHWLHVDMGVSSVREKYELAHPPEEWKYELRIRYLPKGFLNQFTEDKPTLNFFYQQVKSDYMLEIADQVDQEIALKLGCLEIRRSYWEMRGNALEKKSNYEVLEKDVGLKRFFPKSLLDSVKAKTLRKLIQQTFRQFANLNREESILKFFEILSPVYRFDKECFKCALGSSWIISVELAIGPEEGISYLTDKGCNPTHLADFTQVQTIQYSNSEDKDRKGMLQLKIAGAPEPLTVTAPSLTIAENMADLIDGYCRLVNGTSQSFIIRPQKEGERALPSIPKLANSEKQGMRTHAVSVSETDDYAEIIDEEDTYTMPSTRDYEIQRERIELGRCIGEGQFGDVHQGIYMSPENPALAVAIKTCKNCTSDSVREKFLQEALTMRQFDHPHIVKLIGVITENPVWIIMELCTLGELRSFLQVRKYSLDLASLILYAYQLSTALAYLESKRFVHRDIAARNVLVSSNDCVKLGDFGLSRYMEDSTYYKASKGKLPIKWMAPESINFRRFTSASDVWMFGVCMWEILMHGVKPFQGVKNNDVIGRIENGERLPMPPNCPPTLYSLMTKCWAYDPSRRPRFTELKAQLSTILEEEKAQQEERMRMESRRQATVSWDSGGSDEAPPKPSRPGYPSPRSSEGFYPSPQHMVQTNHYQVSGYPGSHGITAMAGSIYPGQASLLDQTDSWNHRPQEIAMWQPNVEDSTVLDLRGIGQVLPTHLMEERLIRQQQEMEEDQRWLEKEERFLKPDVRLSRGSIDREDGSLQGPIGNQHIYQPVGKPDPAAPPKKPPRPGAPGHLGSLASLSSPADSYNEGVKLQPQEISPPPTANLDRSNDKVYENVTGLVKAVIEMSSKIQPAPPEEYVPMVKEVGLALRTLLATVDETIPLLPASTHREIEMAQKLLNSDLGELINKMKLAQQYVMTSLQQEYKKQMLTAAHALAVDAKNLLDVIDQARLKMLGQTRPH
Assay [4] relates to Fibrinogen (Alexa647-labelled). Kind of assay: Alexa647-fibrinogen binding to printed small molecules – biochemical, small-molecule microarray, 635/667 nm fluorescence, artefact control for SMM control-protein annotation, profiling panel (AID 1131).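 Note: z-score merges 667 nm fluorescence with per-spot signal-to-noise over triplicate slides.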 The note with it: fibrinogen-A647 binding fluorescence, higher = more signal.
Assay [5] deals with Follistatin (Homo sapiens) (UniProt P19883). Put plainly: FST protein binding to printed compounds – biochemical, small-molecule microarray, 635/667 nm fluorescence, primary screen (AID 1132). The note with it: 635 nm fluorescence, higher = more signal.
Chain of Follistatin (Homo sapiens) (P19883 whole entry, looked up): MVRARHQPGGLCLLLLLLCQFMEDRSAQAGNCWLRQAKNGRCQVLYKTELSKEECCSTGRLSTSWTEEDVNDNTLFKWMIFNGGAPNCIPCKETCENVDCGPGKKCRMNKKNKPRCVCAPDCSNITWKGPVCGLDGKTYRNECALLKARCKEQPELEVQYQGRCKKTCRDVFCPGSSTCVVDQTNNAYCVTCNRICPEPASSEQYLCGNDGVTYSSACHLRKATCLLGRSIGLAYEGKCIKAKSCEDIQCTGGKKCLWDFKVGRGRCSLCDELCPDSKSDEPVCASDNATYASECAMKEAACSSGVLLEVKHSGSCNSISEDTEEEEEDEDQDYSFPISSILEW
Assay [6] has as its target Fibroblast growth factor 2 (Homo sapiens) (UniProt P09038). Put plainly: basic fibroblast growth factor binding to printed compounds – biochemical, small-molecule microarray, 635/667 nm fluorescence, primary screen (AID 1133). The conditions noted are these: FGF2, fluorescence 635/667, higher = more signal.
Assay [7] is described as follows: JC-1 mitochondrial potential readout, lung cancer cells – cell-based, A549, JC-1 fluorescence, basal, 24 h, 100 nL, profiling panel (AID 1138).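 Note: A549 lung adenocarcinoma cells under basal conditions with no added stimulus; test concentration not given here.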 The note with it: higher = more signal.
Assay [8] deals with Lefty1. Put plainly: Lefty1 protein binding to printed compounds – biochemical, small-molecule microarray, 635/667 nm fluorescence, primary screen (AID 1139). The note with it: fluorescence 635/667, higher = more signal.
Assay [9] relates to wheat germ agglutinin (Triticum aestivum), Alexa647-labelled. Kind of assay: Alexa647-WGA lectin binding to printed small molecules – biochemical, small-molecule microarray, 635/667 nm fluorescence, artefact control for SMM control-protein annotation, profiling panel (AID 1140).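 Note: score merges 667 nm feature emission with signal to noise over triplicate slides.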 The note with it: WGA-A647 binding, 635 nm fluorescence, higher = more signal.
Assay [10] addresses Luciferin 4-monooxygenase (Photinus pyralis) (UniProt P08659). Put plainly: inhibition of purified Photinus pyralis luciferase – biochemical, luminescence, purified enzyme, 2006 set, primary screen (AID 1141).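 Note: cell-free assay with purified firefly luciferase at 100 ng per well in PBS; test concentration not given here.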 The conditions noted are these: purified firefly luciferase, SteadyGlo luminescence, 30 min; higher = more signal, called active from +8 up or from −8 down.
Assay [11] concerns Wnt5a (protein binding on small-molecule microarray). Kind of assay: small molecules binding Wnt5a protein – biophysical, small-molecule microarray, 635/667 nm fluorescence, primary screen (AID 1142).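 Note: fluorescence read at 667 nm with signal to noise per printed feature.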 The conditions noted are these: 635 nm fluorescence, higher = more signal.
A short description of assay [12]: ATP-based viability of Huh7 replicon cells – cell-based, CellTiter-Glo luminescence, basal, 48 h, cytotoxicity control for HCV replication inhibitor project, primary screen (AID 1143).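 Note: Huh7 hepatoma cells carrying a hepatitis C replication reporter with no stimulus; test concentration not given here.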 The conditions noted are these: higher = more signal, called active from +8 up or from −8 down.
The nature of assay [13]: Pseudomonas biofilm growth suppression – PAO1 strain, BacTiter-Glo luminescence, LB-PBS, primary screen (AID 1144). The conditions noted are these: P. aeruginosa PAO1 biofilm, 12 h, higher = more signal.
Assay [14] is described as follows: basal CRE-LacZ reporter activity in PC12 – cell-based, unstimulated, primary screen (AID 1145). The conditions noted are these: no forskolin, luminescence, 4.5 h, higher = more signal, called active from +8 up or from −8 down.
Assay [15] can be described thus: forskolin-driven CRE-LacZ activity in PC12 – cell-based, CRE-LacZ reporter, forskolin-stimulated, primary screen (AID 1146).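 Note: PC12 cells with 6xCRE LacZ reporter stimulated by forskolin 10 µM; beta-galactosidase reporter signal reflecting CREB driven transcription.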 The note with it: luminescence, 4.5 h, higher = more signal, called active from +8 up or from −8 down.
Assay [16] addresses Streptavidin (Streptomyces avidinii) (UniProt P22629). Put plainly: compounds binding control protein streptavidin – biophysical, small-molecule microarray, 635/667 nm fluorescence, artefact control for SMM compound annotation, primary screen (AID 1147).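 Note: signal reflects streptavidin binding to arrayed compounds as a control protein.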 The note with it: higher = more signal.
Assay [17] can be described thus: probe aInhba binding on compound microarray – biochemical, small-molecule microarray, 635/667 nm fluorescence, primary screen (AID 1148).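 Note: score merges 667nm spot fluorescence with signal-to-noise for antibody binding to printed compounds.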 The note with it: higher = more signal.
Assay [18] addresses Torsin-1A (Homo sapiens) (UniProt O14656). Put plainly: TOR1A wild-type binding on microarray – cell lysate, small-molecule microarray, lysate, 635/667 nm, primary screen (AID 1149). The conditions noted are these: COS7 hTOR1A-WT lysate, 635 nm fluorescence, higher = more signal.
Assay [19] shares this target. Put plainly: torsin A mutant lysate binding on microarrays – cell lysate, small-molecule microarray, COS7 lysate, 635/667 nm fluorescence, primary screen (AID 1150).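 Note: score pools 667 nm emission and signal to noise measuring lysate protein binding.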 The conditions noted are these: COS7 hTOR1A mutant lysate, 635 nm fluorescence, higher = more signal.
Assay [20] has as its system Sonic hedgehog protein (Shh). Put plainly: Sonic hedgehog microarray binding compounds – biochemical, small-molecule microarray, 635/667 nm fluorescence, primary screen (AID 1151).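 Note: Shh protein binding to compounds spotted on small-molecule microarray slides; score combines spot fluorescence intensity with signal-to-noise across triplicate slides.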 The note with it: 635 nm fluorescence, higher = more signal.

Chain of Luciferin 4-monooxygenase (Photinus pyralis) (P08659 whole entry, looked up): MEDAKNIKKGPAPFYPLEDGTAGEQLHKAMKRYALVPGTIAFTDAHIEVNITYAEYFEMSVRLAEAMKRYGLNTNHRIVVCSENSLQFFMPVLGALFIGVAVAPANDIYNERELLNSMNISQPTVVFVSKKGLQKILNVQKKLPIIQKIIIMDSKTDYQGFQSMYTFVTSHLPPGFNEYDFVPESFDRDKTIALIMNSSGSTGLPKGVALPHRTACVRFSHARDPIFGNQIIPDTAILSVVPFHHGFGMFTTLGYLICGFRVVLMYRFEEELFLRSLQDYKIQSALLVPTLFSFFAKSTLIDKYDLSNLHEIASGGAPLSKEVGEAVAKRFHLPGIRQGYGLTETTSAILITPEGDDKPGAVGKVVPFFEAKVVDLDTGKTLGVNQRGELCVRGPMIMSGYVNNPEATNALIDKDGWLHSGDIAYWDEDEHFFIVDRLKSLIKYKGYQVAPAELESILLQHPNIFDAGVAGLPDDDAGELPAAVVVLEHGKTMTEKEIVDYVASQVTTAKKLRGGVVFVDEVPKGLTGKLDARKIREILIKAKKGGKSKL
Chain of Streptavidin (Streptomyces avidinii) (P22629 whole entry, looked up): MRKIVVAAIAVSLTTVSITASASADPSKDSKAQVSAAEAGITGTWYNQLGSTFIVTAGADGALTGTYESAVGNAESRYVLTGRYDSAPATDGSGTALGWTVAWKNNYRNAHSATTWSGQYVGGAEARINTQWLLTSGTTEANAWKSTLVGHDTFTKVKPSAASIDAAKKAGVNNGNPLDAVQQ
Chain of Torsin-1A (Homo sapiens) (O14656 whole entry, looked up): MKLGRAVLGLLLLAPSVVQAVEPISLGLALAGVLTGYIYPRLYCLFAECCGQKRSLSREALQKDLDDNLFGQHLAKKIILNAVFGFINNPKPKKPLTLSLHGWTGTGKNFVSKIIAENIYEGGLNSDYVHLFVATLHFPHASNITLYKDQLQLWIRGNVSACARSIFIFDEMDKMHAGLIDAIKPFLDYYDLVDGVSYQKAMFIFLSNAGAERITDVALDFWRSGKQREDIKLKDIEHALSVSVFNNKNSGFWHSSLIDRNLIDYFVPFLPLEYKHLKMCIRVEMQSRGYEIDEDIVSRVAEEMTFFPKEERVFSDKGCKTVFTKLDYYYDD
Chain of Fibroblast growth factor 2 (Homo sapiens) (P09038 whole entry, looked up): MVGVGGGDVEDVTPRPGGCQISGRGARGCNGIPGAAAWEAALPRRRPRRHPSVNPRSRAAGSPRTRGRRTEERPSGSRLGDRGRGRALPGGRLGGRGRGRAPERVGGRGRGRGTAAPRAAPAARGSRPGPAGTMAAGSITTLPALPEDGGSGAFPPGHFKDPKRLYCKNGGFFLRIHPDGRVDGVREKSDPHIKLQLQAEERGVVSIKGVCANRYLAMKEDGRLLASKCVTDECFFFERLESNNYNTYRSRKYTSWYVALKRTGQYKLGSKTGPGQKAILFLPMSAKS

For the compound `CCCNC(=O)[C@@]1(c2ccc([N+](=O)[O-])cc2)CC(=O)N(C2CCCCC2)[C@@H]1c1ccc(CO)cc1`, the composite z-score in assay [1] was 1.86; in assay [2] it was 1.24; in [3] it was 0.548; in [4], 0.831; in assay [5], 1.24; in assay [6], 1.66. Besides, the composite z-score in assay [8] was 0.344; in [9], 0.533; in assay [11], -0.0471; in [16], 0.206; in [17], 0.138; in assay [18] it was 0.0388. The composite z-score in assay [19] was determined as 0.455; in assay [20] it was 0.511. For the same compound, the z-score was 1.34 in [7]; -0.92 (inactive) in assay [10]; -1.83 (inactive) in [12]; 0.812 (inactive) in assay [13]; 0.324 (inactive) in assay [14]; -0.775 (inactive) in [15].
Take `C=CCNC(=O)[C@H]1[C@@H]2C(=O)O[C@@H](c3ccccc3)[C@@H](c3ccccc3)N2[C@@H](c2ccc(O)cc2)[C@]12C(=O)Nc1ccc(C#CC3(O)CCCCCC3)cc12`: the composite z-score is 2.76 in [1]; 0.277 in [2]; 0.201 in assay [3]; 0.481 in assay [4]; 1.16 in assay [5]; 0.267 in assay [6]. Also, the composite z-score was -0.15 in assay [8]; 0.0932 in assay [9]; -0.0118 in [11]; 0.163 in assay [16]; 0.0899 in [17]; 0.935 in assay [18]. In addition, the values for the composite z-score in assay [19] and in assay [20] were 1.89 and 1.13, respectively. For the same compound, the z-score is -1.22 in assay [7]; 0.452 (inactive) in assay [10]; -1.11 (inactive) in [12]; -1.06 (inactive) in assay [13]; -0.0246 (inactive) in assay [14]; -0.301 (inactive) in assay [15].
As for `COC(=O)[C@@]1(Cc2ccc(OC)cc2)[C@H]2c3cc(C(=O)N(C)C)n(Cc4ccc(Cl)c(C(F)(F)F)c4)c3C[C@H]2CN1C(=O)c1ccccc1`, the composite z-score in assay [1] is 1.99; in [2], 1.22; in assay [3], 0.71; in assay [4] it was 0.982; in assay [5], 0.655; in assay [6], -0.451. Further, the composite z-score is -0.68 in assay [8]; 1.22 in [9]; 0.758 in assay [11]; 0.725 in [16]; 0.515 in [17]; -0.213 in [18]. Moreover, the composite z-score in assay [19] is 0.234; in [20], -0.988. Moreover, the z-score is 0.0187 in assay [7]; 1.65 (inactive) in assay [10]; -2.81 (inactive) in assay [12]; 0.275 (inactive) in assay [13]; 2.87 (inactive) in assay [14]; 2.18 (inactive) in assay [15].
With `O=c1n(-c2ccccc2)c(=O)n2n1CC(COc1ccccc1)=C([C@H](O)CCc1ccccc1)[C@@H]2CO`, the composite z-score in assay [1] was 0.308; in [2], 0.0864; in assay [3], -0.18; in [4], 0.783; in assay [5], 0.415; in assay [6] it was 1.14. Further, the composite z-score in assay [8] was 0.635; in assay [9], 0.576; in [11], -0.0748; in assay [16] it was -0.275; in [17] it was -0.0618; in assay [18], 0.8. Further, the composite z-score in assay [19] is -0.119; in [20], 0.426. Further, the z-score in assay [7] was 0.77; in assay [10], -1.35 (inactive); in assay [12], -2.16 (inactive); in [13], -0.496 (inactive); in assay [14], 1.49 (inactive); in assay [15] it was -0.373 (inactive).
As to `COC(=O)CCCCCCC(=O)Nc1ccc(NC(=O)CCCC[P+](c2ccccc2)(c2ccccc2)c2ccccc2)cc1`, the composite z-score in assay [1] is 0.703; in [2], 0.289; in assay [3], -0.507; in [4], -0.722; in [5], 1.01; in [6] it was 0.626. Moreover, the composite z-score in assay [8] was 1.23; in [9], 0.0334; in [11], 0.38; in [16], 0.352; in [17], -0.0645; in assay [18], 0.463. Besides, the composite z-score in [19] turned out to be 0.28; in assay [20], 1.89. Also, the z-score was 0.679 in assay [7]; 1.3 (inactive) in [10]; -0.238 (inactive) in assay [12]; -0.873 (inactive) in [13]; 0.575 (inactive) in assay [14]; -1.85 (inactive) in [15].
